SMILES strings stand for the structures. The source made the active and inactive calls. The rule behind the calls is not given here. Bounds are passed on as bounds.
Potency is the fitted concentration of half-maximal effect.

In the assay the test system is HIV-1 nucleocapsid protein NCp7 (binding to TG oligonucleotide). The experiment in a line: HIV Nucleocapsid (AID 346).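 Note: potency is for inhibitors that block NC binding and lower polarization.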 To be noted: HIV-1 NC / fluorescein-TGTGTGTG probe, fluorescence polarization. Summed up: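 10 nM TG4xF probe with 100 nM nucleocapsid protein in high-salt Hepes pH 7.5 (250mM NaCl) containing 1uM ZnCl2 and reducing agents. Compound inhibition of binding was read as fluorescein polarization after 1 hr at room temperature.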
In general terms: Polarisation of emitted light reports the rotation of a fluorescent probe.
Take `Clc1ccccc1-c1nc(-n2ccnc2)c2ccccc2n1`: the Potency was > 20 µM (inactive).

Regarding `COc1ccccc1-c1ccc2ncnc(NC3CC3)c2c1`, the Potency is > 20 µM (inactive).

`O=c1c(-c2cccc(F)c2)nc2cncnc2n1C1CC1`: the Potency is > 20 µM (inactive).

For `CN(C)c1ncc2nc(-c3cccc(C#N)c3)c(=O)n(C[C@H]3CCCO3)c2n1`, the Potency was > 20 µM (inactive).

For `COc1cccc(Cn2c(=O)cnc3cnc(Oc4cccc(Cl)c4)nc32)c1`, the Potency was > 20 µM (inactive).

In the case of `COc1ccc(C(=O)N2CCC3(CCCN(Cc4ccncc4)C3)CC2)cc1`, the Potency is > 20 µM (inactive).

With `COc1cccc(Nc2ncc3ncc(=O)n(C)c3n2)c1`, the Potency is > 20 µM (inactive).

Regarding `CN(C)c1ccc(-c2ccc3ncnc(N4CCNCC4)c3c2)cc1`, the Potency was > 20 µM (inactive).

For `COc1cccc(Cn2c(=O)c(-c3cc(F)cc(F)c3)nc3cnc(N4CCNCC4)nc32)c1`, the Potency was > 20 µM (inactive).

These data come from PubChem BioAssay (NCATS).
